Only some compounds are listed: those with a hit (about 6% of all), similar ones and a draw of the others.
D3 ag – agonists of human D3 dopamine receptor; P35462; D3R DiscoveRx beta-arrestin cells, luminescence, 90 min; max activation, %; hit rate 0.58% among 410,000; AID 652048; in the data active = max activation above about 30%; note: 0% is about no effect
Target sequence (P35462 whole entry, looked up): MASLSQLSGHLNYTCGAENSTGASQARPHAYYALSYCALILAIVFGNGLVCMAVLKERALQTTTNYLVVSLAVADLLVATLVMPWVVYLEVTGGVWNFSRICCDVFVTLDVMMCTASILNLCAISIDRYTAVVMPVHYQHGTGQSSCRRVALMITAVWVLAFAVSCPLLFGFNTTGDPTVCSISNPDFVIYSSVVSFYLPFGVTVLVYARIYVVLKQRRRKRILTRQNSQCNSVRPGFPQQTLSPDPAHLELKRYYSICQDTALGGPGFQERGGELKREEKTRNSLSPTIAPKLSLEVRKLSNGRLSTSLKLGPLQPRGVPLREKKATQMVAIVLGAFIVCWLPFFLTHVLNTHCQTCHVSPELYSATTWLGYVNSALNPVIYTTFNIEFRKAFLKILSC
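Cells at 1500/well, incubated overnight, then treated with pinned compounds (dopamine as control) for 90 min at 37 degrees C. DiscoveRx reagent added for 30 - 60 minutes at room temperature; luminescence read.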
D1 ag – agonists of human D1 dopamine receptor; hit rate 1% among 360,000; P21728; activation, % at 2 µM; HEK293 T-REx D1 cells, calcium flux, agonist mode; in the data active = activation above about 30%; note: 0% is about no effect
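Inducible HEK293 T-REx D1 cells, force-coupled to calcium signalling, were plated at 4000 cells/well with tetracycline and held overnight at 30 C. After no-wash calcium dye loading, compound-evoked calcium rise over 180 s flagged agonists.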
D1 potentiator – human D1 dopamine receptor positive modulation | hit rate 0.036% among 360,000 | P21728 | potentiation, % at 10 µM | HEK293 TREx D1 cells, calcium flux, dopamine EC20 potentiation | AID 504651; in the data active = potentiation above about 30%; note: 0% is about no effect
D1 antagonist – antagonists of human D1 dopamine receptor; P21728; hit rate 3.2% among 360,000; HEK293 TREx D1 cells, calcium flux, dopamine EC80; active compounds read low; AID 504652; activity change, negative = inhibition, % at 10 µM; in the data active = activity change below about -30%; note: % is set by controls: 0 for no effect and ±100 for the full control effect
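Calcium flux readout: force-coupled, inducible Hek293 Trex D1 line, cells induced overnight at 30 C with tetracycline, dye-loaded 30–90 min at RT. Antagonism scored against EC80 dopamine challenge given 180 s after compound.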
DRD3 antagonist – D3 dopamine receptor (human) antagonism | AID 652054 | hit rate 2.5% among 360,000 | max response, negative = inhibition, % | D3R cells, DiscoveRx beta-arrestin luminescence, antagonist mode; active compounds read low; in the data active = max response below about -50%; inconclusive = no clear call, values can overlap the other calls; note: % is set by controls: 0 for no effect and ±100 for the full control effect
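Cells expressing the human receptor were seeded at 1500 cells/well, incubated overnight at 37 degrees C in 5% CO2, then exposed to library compounds with dopamine controls for 90 minutes at 37 degrees C before luminescent detection.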
Active calls of the source: *; ? = inconclusive; . = not tested or not shown.

SMILES	D3 ag	D1 ag	D1 potentiator	D1 antagonist	DRD3 antagonist
Clc1cc(Br)ccc1OCCN1CCOCC1	-14.6	0.7	-0.9	-1.8	?
O=C(CNCC1CCCCC1)Nc1ccc(OC(F)(F)F)cc1	-14.7	93.1*	-2.7	-42.4*	-9.3
CCCC(=O)N1CCC1(C)C(=O)NS(=O)(=O)c1cccc(C)c1 (configuration not stated)	92.5*	.	.	.	-19.0
Cc1oc(=O)c(NC(=O)c2ccc(Cl)cc2)cc1C(=O)c1ccccc1	-7.5	-1.4	-4.1	-7.3	-80.0*
Cc1ccc(S(=O)(=O)c2ncccc2N)cc1	0.4	6.1	-7.3	-13.4	0.1
COc1ccc(NC(=O)CC2C(=O)N(c3ccc(F)cc3)C(=O)N2Cc2cccnc2)cc1 (configuration not stated)	-0.5	0.3	-1.2	20.4	.
COc1ccc(OC)c(NC(=O)CN(C)S(=O)(=O)c2ccc3[nH]c4c(c3c2)CCCC4)c1	-0.7	-0.4	-0.6	-6.9	.
CCOC(=O)c1ccc(NC(=O)Cn2ncc(Cl)c(Cl)c2=O)cc1	-6.3	0.4	-3.4	-29.6	?
COc1ccc(C2=NOC(Cn3nc(-c4ccccc4)cc3C(=O)NCc3cccc(Br)c3)C2)cc1 (configuration not stated)	34.3*	.	.	.	33.0
O=C(CCNC(=O)Cn1ccc2ccccc2c1=O)NCCCN1CCOCC1	3.2	1.0	3.9	16.1	41.6
COc1ccccc1CNc1nc(-c2cc(C)n(C)c2C)cs1	-10.5	3.9	1.1	-45.8*	0.2
O=C(NCCc1ccccc1)C(=O)NCC(c1cccnc1)N1CCN(c2ccc(F)cc2)CC1 (configuration not stated)	5.8	32.8*	1.4	3.7	.
O=S(=O)(c1ccc2ccccc2c1)N1CCC(c2nc(-c3ccncc3)no2)CC1	-12.1	2.4	-0.5	-34.7*	-11.7
Cc1ccc(C)c(S(=O)(=O)Nc2ccc(S(=O)(=O)Nc3onc(C)c3C)cc2)c1	1.1	0.7	-4.8	-19.2	-51.6*
Cc1ccc(OCC(=O)N2CCCCC2)c(Br)c1	5.7	-0.4	1.9	17.1	14.1
CNC(=S)N(CCc1c(C)[nH]c2ccccc12)Cc1ccco1	-1.5	4.3	-9.9	-38.3*	-1.5
O=C(CN1C(=O)C2(SCC(=O)N2c2cccc(Cl)c2)c2ccccc21)NC1CCCCC1 (configuration not stated)	-0.7	2.0	2.4	-3.2	.
CCn1c2c(c3cc(Br)ccc31)CCC/C2=N\O	36.3*	1.7	-7.7	-7.6	10.1
COc1ccc2c(c1)c1c(c(=O)n(-c3ccccc3)c(=O)n1CC(=O)NCCC1=CCCCC1)n2C	1.2	-0.1	-0.6	-8.1	.
COc1ccc(S(=O)(=O)NC(C)C(=O)Nc2cccc(C(C)=O)c2)cc1 (configuration not stated)	0.1	1.3	-2.6	-42.6*	0.0
CC(=O)c1ccccc1OCCOc1ccccc1C(C)=O	-2.8	3.5	-1.4	-7.7	-14.8
Cc1cc(-c2ccc(C)c(S(=O)(=O)NCC3CCN(Cc4cccc(F)c4)CC3)c2)on1	-3.4	15.2	-7.7	-23.4	-17.5
CCn1ncc(/C=N/NC(=O)c2ccc3c(c2)OCO3)c1C	-1.0	0.8	-3.5	-74.3*	-7.9
O=C(CNC(=O)Cn1ccc2ccccc2c1=O)NCCCN1CCN(c2cccc(Cl)c2)CC1	-1.1	-1.4	-11.5	-37.0*	-75.0*
Cc1cc(/C=N/n2cnnc2)c(O)c([N+](=O)[O-])c1	-20.0	3.6	-0.7	27.6	-62.5*
SMILES	D3 ag	D1 ag	D1 potentiator	D1 antagonist	DRD3 antagonist
COc1ccc(CNC/C=C/c2ccccc2)cc1	-4.9	10.6	-1.5	5.5	-79.7*
COc1cccc(Nc2ccc3cc(S(=O)(=O)N4CCC(C)CC4)ccc3n2)c1	16.3	2.2	-6.2	-22.8	.
CCn1c(SCC(=O)N/N=C/C=C\c2ccccc2[N+](=O)[O-])nnc1-c1ccccc1	-7.1	-1.4	-0.7	-57.0*	15.9
O=C(CN1CCN(C(=O)C2CCCO2)CC1)Nc1ccc(Cl)cc1 (configuration not stated)	-2.2	-0.6	4.5	-30.4*	-8.0
CCc1cccc(C)c1Nc1c(-c2ccc(SC)cc2)nc2sccn12	7.2	1.2	3.5	-0.7	.
Cc1ccccc1OCCSc1nc(C)c(Cc2ccccc2)c(=O)[nH]1	-0.6	4.1	-2.6	-18.2	.
CCC(=O)N1CCc2cc(S(=O)(=O)NC(C(=O)NCCc3ccccc3)C(C)C)ccc21 (configuration not stated)	-13.2	-1.6	1.6	-6.8	.
C[C@H]1c2cccc(O)c2C(O)=C2C(=O)[C@]3(O)C(O)=C(C(N)=O)C(=O)[C@@H](N(C)C)[C@@H]3[C@@H](O)[C@@H]21	-33.1	-0.1	-8.1	-83.5*	-28.5
CC(CCc1ccccc1)NC(=O)CCc1cn(C)c2ccccc12 (configuration not stated)	-7.5	-0.2	-1.1	-44.1*	0.0

Compound activity from PubChem BioAssay.
